For experiment [1], the target named is Bile acid receptor (Homo sapiens) (UniProt Q96RI1). The experiment is described as follows: ATG_FXR_TRANS: Attagene TRANS-FACTORIAL HepG2 Assay for Farnesoid X Receptor (FXR) (AID 2282979; active = hit-call score of the fitted dose curve at least 0.9, where 1 is the maximum;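 also: hits raise reporter mRNA above DMSO so AC50 marks FXR activation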). Conditions: HepG2 Attagene TRANS FXR-GAL4 reporter transcription. An outline of the steps:
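HepG2 cells transiently transfected with reporter constructs in which a chimeric FXR-GAL4 protein drives a GAL4-UAS reporter; 24 h compound exposure. Reporter mRNA measured by RT-PCR, FAM labelling, HpaI digestion and capillary electrophoresis; gain-of-signal versus DMSO.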

The target in experiment [2] is Oxysterols receptor LXR-beta (Homo sapiens) (UniProt P55055). The experiment is described as follows: ATG_LXRb_TRANS: Attagene TRANS-FACTORIAL HepG2 Assay for human Liver X Receptor beta (LXRb) (AID 2282981; active = hit-call score of the fitted dose curve at least 0.9, where 1 is the maximum). The following applies: HepG2 Attagene TRANS GAL4-LXRb reporter, mRNA. An outline of the steps:
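Liver-derived HepG2 cells transfected with Gal4-responsive reporters were dosed for 24 h. Activation was scored as rise in reporter mRNA, by RT-PCR and capillary electrophoresis, above DMSO baseline.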

The nature of experiment [3]: ATG_M_06_TRANS: Attagene TRANS-FACTORIAL HepG2 Assay for M06 Transcription Factor (Internal Marker) (AID 2282983; active = hit-call score of the fitted dose curve at least 0.9, where 1 is the maximum;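 as to outcome: reporter transcript level by RT-PCR then capillary electrophoresis fluorescence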). Conditions: HepG2 Attagene TRANS M06 internal marker reporter. The essentials: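 In this multiplexed HepG2 system, compounds are incubated 24 h with cells carrying GAL4-UAS reporter units. Reporter RNA is amplified and resolved by capillary electrophoresis, and induction is scored against DMSO.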

A short description of experiment [4]: ATG_M_32_TRANS: Attagene TRANS-FACTORIAL HepG2 Assay for M32 Transcription Factor (Internal Marker) (AID 2282984; active = hit-call score of the fitted dose curve at least 0.9, where 1 is the maximum;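 also: transcript level of a background control reporter unit measured by RT-PCR and capillary electrophoresis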). Conditions: HepG2 Attagene TRANS M32 internal marker reporter. An outline of the steps:
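Fluorescence-detected mRNA induction, HepG2 liver cells, 24 h after dosing. Multiple GAL4-UAS reporter units introduced by transient transfection; background-control endpoint analysed for gain of signal against DMSO.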

The target of experiment [5] is Nuclear respiratory factor 1 (Homo sapiens) (UniProt Q16656). The experiment is described as follows: ATG_NRF1_CIS: Attagene CIS-FACTORIAL HepG2 Assay for human Nuclear Respiratory Factor 1 (NRF1) Orphan Gene (AID 2282987). The following applies: HepG2 NRF1 cis-element reporter, Attagene multiplex; actives raise or lower the signal. The essentials: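 Transcriptional reporter readout, one component of a 52-endpoint multiplexed HepG2 panel. Exposure 24 h; mRNA detected via RT-PCR and fluorescent capillary electrophoresis; fitting in both directions against DMSO.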

The target in experiment [6] is Myc proto-oncogene protein (Homo sapiens) (UniProt P01106). Briefly: ATG_Myc_CIS: Attagene CIS-FACTORIAL HepG2 Assay for human Myelocytomatosis (Myc) Proto-Oncogene Transcription Factor (AID 2282990). The following applies: HepG2, Attagene cis-reporter transcription factor activity; actives raise or lower the signal. The essentials:
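DMSO-normalised, bidirectionally fitted reporter mRNA signal. HepG2 cells transfected with cis reporter constructs, treated 24 h; transcripts detected by RT-PCR, 6-FAM primer extension and CE.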

A short description of experiment [7]: ATG_NF_kB_CIS: Attagene CIS-FACTORIAL HepG2 Assay for human Nuclear Factor Kappa B (NF-kB) (AID 2282991). Conditions: HepG2 Attagene cis-factorial NF-kB reporter mRNA; actives raise or lower the signal. An outline of the steps:
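HepG2, transient multi-reporter transfection, cis promoter elements (endogenous TFs). 24 h exposure. Total RNA → RT → PCR → 6-FAM label → HpaI → CE. Gain/loss vs DMSO.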

Experiment [8] in a line: ATG_NRF2_ARE_CIS: Attagene CIS-FACTORIAL HepG2 Assay for human Nuclear Factor Erythroid 2 Related Factor 2 (NFR2) response to Antioxidant Response Elements (ARE) (AID 2282992).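 As to AC50: reporter mRNA level measured by RT-PCR and capillary electrophoresis fluorescence.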 The following applies: HepG2 Attagene ARE/NRF2 reporter, transcription factor activity; actives raise or lower the signal. The essentials:
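Fluorescence intensity of reporter-specific cDNA fragments, separated by capillary electrophoresis, reflects mRNA induction in transfected HepG2 cells at 24 h. Activity is fitted bidirectionally, DMSO serving as baseline.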

Experiment [9] is described as follows: ATG_Oct_MLP_CIS: Attagene CIS-FACTORIAL HepG2 Assay for human Octamer-Binding Transcription Factor (Oct) (AID 2282993). The following applies: HepG2 Attagene cis-factorial Oct reporter, mRNA; actives raise or lower the signal. The essentials: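 Using HepG2 cells bearing transfected cis-reporter constructs, mRNA induction was read after 24 h by fluorescent RT-PCR and capillary electrophoresis, with DMSO defining baseline for gain- or loss-of-signal fits.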

For experiment [10], the target named is Cellular tumor antigen p53 (Homo sapiens) (UniProt P04637). Briefly: ATG_p53_CIS: Attagene CIS-FACTORIAL HepG2 Assay for human p53 Transcription Factor (AID 2282994). Conditions: HepG2 p53 cis-element reporter, Attagene mRNA; actives raise or lower the signal. The essentials:
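Transiently transfected HepG2 (multiple cis reporter transcription units); exposure 24 h; reporter RNA via RT-PCR, 6-FAM extension, 2 h HpaI digest at 37 C, CE detection; DMSO baseline.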

Experiment [11] concerns the target human Peroxisome Proliferator-activated Receptor alpha (PPARa), PPARA (gene 5465) (UniProt Q07869). The experiment is described as follows: ATG_PPARa_TRANS: Attagene TRANS-FACTORIAL HepG2 Assay for human Peroxisome Proliferator-activated Receptor alpha (PPARa) (AID 2283001; active = hit-call score of the fitted dose curve at least 0.9, where 1 is the maximum). An outline of the steps:
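Exposure: 24 h, transiently transfected HepG2 cells. Endpoint: GAL4-UAS reporter mRNA, RT-PCR with capillary electrophoresis fluorescence. Baseline: DMSO; increases fitted.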

Experiment [12] concerns the target Hepatocyte nuclear factor 4-alpha (Homo sapiens) (UniProt P41235). Briefly: ATG_HNF4a_TRANS: Attagene TRANS-FACTORIAL HepG2 Assay for human Hepatocyte Nuclear Factor 4 alpha (HNF4a) (AID 2282982; active = hit-call score of the fitted dose curve at least 0.9, where 1 is the maximum). Conditions: HepG2 HNF4a transactivation reporter, mRNA readout. An outline of the steps:
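Using HepG2 liver cells transfected with GAL4-UAS reporter units, chemical-induced mRNA increases were assessed after 24 hours. Fluorescent RT-PCR fragments were separated by capillary electrophoresis and compared with DMSO negative controls.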

Experiment [13] concerns the target Transcriptional activator Myb (Homo sapiens) (UniProt P10242). The experiment is described as follows: ATG_Myb_CIS: Attagene CIS-FACTORIAL HepG2 Assay for human Myeloblastosis (Myb) Proto-Oncogene Transcription Factor (AID 2282986). Conditions: HepG2 Attagene CIS-FACTORIAL Myb reporter transcription; actives raise or lower the signal. An outline of the steps: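 Fluorescence signals from capillary electrophoresis of RT-PCR-amplified reporter cDNA give the read-out. Cells: HepG2 transfected with multiple cis-regulated reporter units. Exposure lasts 24 hours; DMSO defines baseline for gain or loss of signal.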

A short description of experiment [14]: BSK_3C_TissueFactor: BioMAP Diversity Plus: 3C Assay for Tissue Factor Biomarker Activity (AID 2282997). The following applies: BioMAP 3C HUVEC, tissue factor biomarker readout; actives raise or lower the signal. An outline of the steps:
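Readout: Tissue Factor ELISA. Cells: human primary umbilical vein endothelium. Time: 24 h after dosing. Analysis: bidirectional fit, DMSO baseline.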

The nature of experiment [15]: BSK_3C_VCAM1: BioMAP Diversity Plus: 3C Assay for Vascular cell adhesion molecule 1 (VCAM1) Biomarker Activity (AID 2282999). The following applies: BioMAP 3C HUVEC, VCAM1 ELISA, cytokine-stimulated; actives raise or lower the signal. The essentials: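 Vascular primary endothelium (human umbilical vein) was exposed to chemicals and assayed 24 h later. VCAM-1 levels came from ELISA, with DMSO serving as baseline for bidirectional fitting.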
A general note: An ELISA detects its analyte on a solid surface through an enzyme-linked reagent.

A short description of experiment [16]: BSK_4H_Eotaxin3: BioMAP Diversity Plus: 4H Assay for Eotaxin 3 Biomarker Activity (AID 2283000).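 As to outcome: CCL26 protein level quantified by ELISA in parallel with SRB cytotoxicity check.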 Conditions: primary human endothelial cells (HUVEC); actives raise or lower the signal. An outline of the steps: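 HUVEC, 24 h post-dose, ELISA for Eotaxin-3/CCL26. Gain or loss of signal fitted bidirectionally vs DMSO baseline.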
A short description of experiment [17]: BSK_3C_uPAR: BioMAP Diversity Plus: 3C Assay for Urokinase-type plasminogen activator receptor (uPAR) Biomarker Activity (AID 2282998). Conditions: BioMAP 3C HUVEC, uPAR biomarker ELISA; actives raise or lower the signal. An outline of the steps:
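In this endothelial cell-based assay, human umbilical vein primary cells were treated with chemicals and harvested at 24 h. uPAR was quantified using ELISA, with gains or losses fitted relative to DMSO controls.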

Experiment [18] in a line: ATG_NFI_CIS: Attagene CIS-FACTORIAL HepG2 Assay for human Nuclear Factor I (NFI) (AID 2282989). The following applies: HepG2 cis-regulatory reporter, NFI response element transcription; actives raise or lower the signal. The essentials:
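Transfected HepG2 liver cells, exposed 24 h, supplied total RNA for oligo(dT) reverse transcription and reporter-specific PCR. Labelled, HpaI-cut fragments were sized by capillary electrophoresis; DMSO set the baseline for bidirectional fitting.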

One may read the AC50 as the midpoint of the concentration-response curve, whichever way the signal moves.

Records with an inconclusive call do not appear. Activity calls are given as the source filed them. The calls were made as follows, unless noted: active = hit-call score of the fitted dose curve at least 0.9, where 1 is the maximum; inactive = score below 0.9.

Chain of Nuclear respiratory factor 1 (Homo sapiens) (Q16656 whole entry, looked up): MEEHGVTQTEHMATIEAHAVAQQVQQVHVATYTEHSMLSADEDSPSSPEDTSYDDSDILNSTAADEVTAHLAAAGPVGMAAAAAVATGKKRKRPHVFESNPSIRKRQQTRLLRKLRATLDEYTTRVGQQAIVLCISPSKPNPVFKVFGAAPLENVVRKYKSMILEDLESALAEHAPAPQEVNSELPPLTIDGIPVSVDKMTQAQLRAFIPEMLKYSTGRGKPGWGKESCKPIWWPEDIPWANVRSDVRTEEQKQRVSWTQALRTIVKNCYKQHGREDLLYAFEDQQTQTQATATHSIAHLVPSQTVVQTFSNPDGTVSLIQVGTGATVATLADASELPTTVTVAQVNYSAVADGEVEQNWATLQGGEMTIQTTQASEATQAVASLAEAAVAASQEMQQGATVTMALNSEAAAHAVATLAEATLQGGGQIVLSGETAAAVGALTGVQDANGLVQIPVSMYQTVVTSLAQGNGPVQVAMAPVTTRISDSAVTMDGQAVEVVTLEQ
Chain of Bile acid receptor (Homo sapiens) (Q96RI1 whole entry, looked up, the tested form may be a part): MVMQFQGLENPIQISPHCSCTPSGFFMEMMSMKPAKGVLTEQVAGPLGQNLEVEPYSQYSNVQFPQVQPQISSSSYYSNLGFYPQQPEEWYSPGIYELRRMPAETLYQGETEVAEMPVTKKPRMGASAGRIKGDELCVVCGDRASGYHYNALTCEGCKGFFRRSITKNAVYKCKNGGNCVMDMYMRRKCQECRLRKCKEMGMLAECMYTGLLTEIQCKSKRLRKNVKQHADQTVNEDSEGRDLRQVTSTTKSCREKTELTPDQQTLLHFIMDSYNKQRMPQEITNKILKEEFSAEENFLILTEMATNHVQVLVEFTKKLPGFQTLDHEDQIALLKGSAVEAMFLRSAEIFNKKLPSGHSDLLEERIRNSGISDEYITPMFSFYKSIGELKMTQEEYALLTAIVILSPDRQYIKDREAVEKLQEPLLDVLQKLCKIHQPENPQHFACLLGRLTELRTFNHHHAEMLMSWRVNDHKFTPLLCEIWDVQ
Chain of human Peroxisome Proliferator-activated Receptor alpha (PPARa), PPARA (gene 5465) (Q07869 whole entry, looked up, the tested form may be a part): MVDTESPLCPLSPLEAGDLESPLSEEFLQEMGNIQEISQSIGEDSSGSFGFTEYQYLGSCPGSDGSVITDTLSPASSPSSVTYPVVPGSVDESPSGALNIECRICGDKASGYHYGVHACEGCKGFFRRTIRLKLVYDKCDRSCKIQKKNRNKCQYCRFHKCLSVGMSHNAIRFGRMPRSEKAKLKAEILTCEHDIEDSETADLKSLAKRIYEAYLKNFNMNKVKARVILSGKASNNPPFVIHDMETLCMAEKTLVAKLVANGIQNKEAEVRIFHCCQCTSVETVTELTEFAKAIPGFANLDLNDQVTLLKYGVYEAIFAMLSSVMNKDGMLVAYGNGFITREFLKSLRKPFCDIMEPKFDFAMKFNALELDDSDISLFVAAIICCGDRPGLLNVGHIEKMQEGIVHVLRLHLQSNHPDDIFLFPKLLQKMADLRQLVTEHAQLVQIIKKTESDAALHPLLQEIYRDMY
Chain of Oxysterols receptor LXR-beta (Homo sapiens) (P55055 whole entry, looked up, the tested form may be a part): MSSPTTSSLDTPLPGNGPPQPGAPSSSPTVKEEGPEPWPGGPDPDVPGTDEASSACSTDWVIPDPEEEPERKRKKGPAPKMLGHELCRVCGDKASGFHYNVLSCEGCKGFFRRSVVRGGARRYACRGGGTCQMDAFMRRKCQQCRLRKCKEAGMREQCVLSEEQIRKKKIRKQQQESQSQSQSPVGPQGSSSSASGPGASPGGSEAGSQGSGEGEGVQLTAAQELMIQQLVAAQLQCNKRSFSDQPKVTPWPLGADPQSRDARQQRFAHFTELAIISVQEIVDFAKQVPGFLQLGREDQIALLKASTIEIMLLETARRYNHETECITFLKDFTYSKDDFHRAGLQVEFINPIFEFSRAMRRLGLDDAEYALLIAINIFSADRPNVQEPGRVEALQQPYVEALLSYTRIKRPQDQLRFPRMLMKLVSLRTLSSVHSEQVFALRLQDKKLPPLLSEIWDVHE
Chain of Myc proto-oncogene protein (Homo sapiens) (P01106 whole entry, looked up): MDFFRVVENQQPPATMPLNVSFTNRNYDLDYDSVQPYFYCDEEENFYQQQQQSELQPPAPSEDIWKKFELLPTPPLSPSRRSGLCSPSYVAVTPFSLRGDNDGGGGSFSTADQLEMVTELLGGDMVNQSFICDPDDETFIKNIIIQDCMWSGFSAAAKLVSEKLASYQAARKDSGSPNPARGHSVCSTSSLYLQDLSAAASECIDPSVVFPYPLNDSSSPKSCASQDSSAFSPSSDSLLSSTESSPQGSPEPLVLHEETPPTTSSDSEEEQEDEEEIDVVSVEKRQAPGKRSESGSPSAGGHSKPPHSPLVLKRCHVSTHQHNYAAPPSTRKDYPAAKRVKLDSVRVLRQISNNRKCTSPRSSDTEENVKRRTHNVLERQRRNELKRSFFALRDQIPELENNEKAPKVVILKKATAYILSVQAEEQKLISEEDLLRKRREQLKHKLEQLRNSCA
Chain of Cellular tumor antigen p53 (Homo sapiens) (P04637 whole entry, looked up): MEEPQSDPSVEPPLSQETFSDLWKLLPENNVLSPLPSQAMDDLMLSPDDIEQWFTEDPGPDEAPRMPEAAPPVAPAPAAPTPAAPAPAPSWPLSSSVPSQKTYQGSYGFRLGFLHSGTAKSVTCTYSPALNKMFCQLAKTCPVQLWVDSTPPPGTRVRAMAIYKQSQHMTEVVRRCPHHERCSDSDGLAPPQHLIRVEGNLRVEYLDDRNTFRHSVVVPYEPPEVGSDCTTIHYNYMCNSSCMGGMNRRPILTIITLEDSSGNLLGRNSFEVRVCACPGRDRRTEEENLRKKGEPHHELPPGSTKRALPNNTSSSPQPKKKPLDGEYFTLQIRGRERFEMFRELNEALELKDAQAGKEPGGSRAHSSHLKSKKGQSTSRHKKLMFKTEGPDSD
Chain of Hepatocyte nuclear factor 4-alpha (Homo sapiens) (P41235 whole entry, looked up, the tested form may be a part): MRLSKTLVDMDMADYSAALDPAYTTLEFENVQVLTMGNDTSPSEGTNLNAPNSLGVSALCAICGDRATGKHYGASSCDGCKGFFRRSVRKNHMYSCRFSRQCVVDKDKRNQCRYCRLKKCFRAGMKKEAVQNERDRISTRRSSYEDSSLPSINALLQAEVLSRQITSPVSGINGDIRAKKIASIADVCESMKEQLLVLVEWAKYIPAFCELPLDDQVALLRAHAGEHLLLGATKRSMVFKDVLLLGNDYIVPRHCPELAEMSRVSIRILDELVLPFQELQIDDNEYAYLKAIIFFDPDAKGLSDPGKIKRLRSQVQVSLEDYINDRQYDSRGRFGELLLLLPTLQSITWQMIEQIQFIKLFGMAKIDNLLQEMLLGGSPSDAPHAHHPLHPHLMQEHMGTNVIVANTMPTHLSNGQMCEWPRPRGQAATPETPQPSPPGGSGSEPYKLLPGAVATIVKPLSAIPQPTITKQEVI
Chain of Transcriptional activator Myb (Homo sapiens) (P10242 whole entry, looked up): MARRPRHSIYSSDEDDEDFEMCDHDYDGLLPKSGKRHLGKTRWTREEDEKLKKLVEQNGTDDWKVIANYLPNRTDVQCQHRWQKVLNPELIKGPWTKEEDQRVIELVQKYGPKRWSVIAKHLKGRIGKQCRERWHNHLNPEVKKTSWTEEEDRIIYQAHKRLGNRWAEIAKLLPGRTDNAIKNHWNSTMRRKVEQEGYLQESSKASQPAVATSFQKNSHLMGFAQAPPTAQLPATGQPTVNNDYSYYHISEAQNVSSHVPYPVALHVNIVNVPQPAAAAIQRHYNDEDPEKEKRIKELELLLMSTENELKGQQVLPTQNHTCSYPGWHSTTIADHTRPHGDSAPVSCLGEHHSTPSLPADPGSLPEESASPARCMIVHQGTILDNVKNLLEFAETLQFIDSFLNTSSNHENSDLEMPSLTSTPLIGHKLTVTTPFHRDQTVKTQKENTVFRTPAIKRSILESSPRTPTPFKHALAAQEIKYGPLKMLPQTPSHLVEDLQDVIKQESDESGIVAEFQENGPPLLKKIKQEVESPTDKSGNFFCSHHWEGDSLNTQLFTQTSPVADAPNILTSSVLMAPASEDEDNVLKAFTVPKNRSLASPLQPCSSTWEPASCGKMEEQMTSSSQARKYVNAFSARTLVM

Regarding `CCCCC[C@H](O)CC(=O)CCc1ccc(O)c(OC)c1`, the result in experiment [1], in experiment [2], in experiment [3], in experiment [4], in experiment [6] and in experiment [7] was inactive. Also, the result in experiment [9], in [10] and in experiment [11] was inactive. In addition, the values for the AC50 in experiment [5] and in experiment [8] were 152 µM (active) and 29.9 µM (active), respectively.

On to `CC(=O)NC1(c2cccc(F)c2)CCN(CC[C@@]2(c3ccc(Cl)c(Cl)c3)CN(c3ccccc3)C(=O)CO2)CC1`, for which the call in [1], in experiment [2], in experiment [12], in experiment [13], in experiment [14] and in experiment [11] was inactive. Besides, the AC50 in [3] was 52 µM (active); in experiment [5], 57.5 µM (active); in experiment [6], 61.5 µM (active); in experiment [7], 55 µM (active); in experiment [8], 9.13 µM (active); in experiment [9] it was 37.3 µM (active). For the same molecule, the AC50 was 18.4 µM (active) in [10], 24.2 µM (active) in experiment [15] and 27.1 µM (active) in [16].

On to `CCCCCCCCCCCCCCCS(=O)(=O)Oc1ccccc1`, for which the molecule was called inactive in [1], in experiment [2], in [12], in experiment [3], in experiment [5] and in experiment [6]. For the same molecule, the molecule was called inactive in experiment [7], in [8], in experiment [9], in experiment [10], in experiment [14] and in [17]. For the same molecule, the outcome in [15] and in experiment [16] was inactive.

As for `CCCCCCC(=O)O`, the molecule was classed as inactive in [1], in [2], in experiment [12], in experiment [3], in experiment [4] and in [5]. For the same molecule, the result in [18], in experiment [6], in experiment [8], in experiment [9], in experiment [10] and in [14] was inactive. The outcome in [15], in experiment [16] and in experiment [11] was inactive.

Values taken from PubChem BioAssay (EPA / NIEHS).
